# Residue numbers refer to the chain shown, from its start.
# What was measured:
# Assay in all cases: PBM; 200 nM protein, PBS
# Conditions in all cases: dsDNA, one strand shown
# HOXA7 [1] = biological target: HOXA7 (Homo sapiens, UniProt P31268 116-202)
# PAX4 [2] = biological target: T1, PAX4 (Homo sapiens, UniProt O43316 9-242, R200K)
# T1 sequence: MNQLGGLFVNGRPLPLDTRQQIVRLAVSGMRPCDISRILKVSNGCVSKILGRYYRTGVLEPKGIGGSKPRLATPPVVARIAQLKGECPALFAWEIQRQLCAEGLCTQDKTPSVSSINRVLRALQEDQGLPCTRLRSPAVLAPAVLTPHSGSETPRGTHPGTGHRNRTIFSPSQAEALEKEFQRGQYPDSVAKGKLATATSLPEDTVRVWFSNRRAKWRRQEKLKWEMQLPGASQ
# PAX4 [3] = biological target: T2, PAX4 (Homo sapiens, UniProt O43316 9-242, F177V)
# T2 sequence: T1 sequence with F169V, K192R
# PAX4 [4] = biological target: T3, PAX4 (Homo sapiens, UniProt O43316 9-242, F177Y)
# T3 sequence: T1 sequence with F169Y, K192R
# PAX4 [5] = biological target: T4, PAX4 (Homo sapiens, UniProt O43316 9-242, R227W)
# T4 sequence: T1 sequence with K192R, R219W
# HOXA7 [6] = biological target: HOXA7 (Homo sapiens, UniProt P31268 116-202, W177C)
# VENTX [7] = biological target: T5, VENTX (Homo sapiens, UniProt O95231 78-163, R121Q)
# T5 sequence: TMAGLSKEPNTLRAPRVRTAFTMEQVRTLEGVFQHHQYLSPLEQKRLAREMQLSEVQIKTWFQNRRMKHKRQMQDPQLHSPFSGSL
# VENTX [8] = biological target: T6, VENTX (Homo sapiens, UniProt O95231 78-163, Y115F)
# T6 sequence: T5 sequence with Y38F, Q44R
# HOXB6 = HOXB6 (Homo sapiens, UniProt P17509 132-218, K202E)
# HOXA2 [9] = biological target: HOXA2 (Homo sapiens, UniProt O43364 129-215, R185T)
# HOXA2 [10] = biological target: HOXA2 (Homo sapiens, UniProt O43364 129-215, R185K)
# HOXA2 [11] = biological target: HOXA2 (Homo sapiens, UniProt O43364 129-215, Y150S)
# HOXA2 [12] = biological target: HOXA2 (Homo sapiens, UniProt O43364 129-215)
# HOXA4 = HOXA4 (Homo sapiens, UniProt Q00056 201-287, W262F)
# ALX3 [13] = biological target: ALX3 (Homo sapiens, UniProt O95076 139-225, N203Q)
# ALX3 [14] = biological target: ALX3 (Homo sapiens, UniProt O95076 139-225)
# ALX3 [15] = biological target: ALX3 (Homo sapiens, UniProt O95076 139-225, N203S)
# VAX1 = VAX1 (Homo sapiens, UniProt Q5SQQ9 86-172, T142I)
# VAX1, sequence (Q5SQQ9 86-172 T142I): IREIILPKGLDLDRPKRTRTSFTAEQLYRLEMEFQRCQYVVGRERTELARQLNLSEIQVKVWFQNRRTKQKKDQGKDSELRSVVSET
# HOXB6, sequence (P17509 132-218 K202E): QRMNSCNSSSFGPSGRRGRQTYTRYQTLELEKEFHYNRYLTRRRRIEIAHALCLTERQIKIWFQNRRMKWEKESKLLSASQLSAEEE
# HOXA4, sequence (Q00056 201-287 W262F): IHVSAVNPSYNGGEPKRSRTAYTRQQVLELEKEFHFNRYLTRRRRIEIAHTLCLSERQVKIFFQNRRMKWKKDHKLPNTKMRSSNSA
# HOXA2 (Homo sapiens, UniProt O43364 129-215, R185K), sequence (O43364 129-215 R185K): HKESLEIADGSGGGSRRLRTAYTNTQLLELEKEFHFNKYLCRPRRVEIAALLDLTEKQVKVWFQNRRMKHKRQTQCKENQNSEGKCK
# HOXA2 (Homo sapiens, UniProt O43364 129-215, Y150S), sequence (O43364 129-215 Y150S): as the sequence (O43364 129-215 R185K) above, with Y22S, K57R counted along it
# HOXA7 (Homo sapiens, UniProt P31268 116-202, W177C), sequence (P31268 116-202 W177C): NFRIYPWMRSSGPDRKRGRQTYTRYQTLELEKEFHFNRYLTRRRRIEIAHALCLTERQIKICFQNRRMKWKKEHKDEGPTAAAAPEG
# HOXA7 (Homo sapiens, UniProt P31268 116-202), sequence (P31268 116-202): as the sequence (P31268 116-202 W177C) above, with C62W counted along it
# HOXA2 (Homo sapiens, UniProt O43364 129-215, R185T), sequence (O43364 129-215 R185T): as the sequence (O43364 129-215 R185K) above, with K57T counted along it
# HOXA2 (Homo sapiens, UniProt O43364 129-215), sequence (O43364 129-215): as the sequence (O43364 129-215 R185K) above, with K57R counted along it
# ALX3 (Homo sapiens, UniProt O95076 139-225, N203Q), sequence (O95076 139-225 N203Q): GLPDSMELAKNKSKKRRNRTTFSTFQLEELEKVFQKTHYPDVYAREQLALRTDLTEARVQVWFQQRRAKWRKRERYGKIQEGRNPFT
# ALX3 (Homo sapiens, UniProt O95076 139-225, N203S), sequence (O95076 139-225 N203S): as the sequence (O95076 139-225 N203Q) above, with Q65S counted along it
# ALX3 (Homo sapiens, UniProt O95076 139-225), sequence (O95076 139-225): as the sequence (O95076 139-225 N203Q) above, with Q65N counted along it
sequence,measurement,setting,value
CGGGCCCG,binding signal,HOXA7 [1],"8.8 upbm affinity estimate (log intensity, higher = more binding, comparable within an allelic series)"
same,binding signal,PAX4 [2],"9.58 upbm affinity estimate (log intensity, higher = more binding, comparable within an allelic series)"
same,binding signal,PAX4 [3],"9.21 upbm affinity estimate (log intensity, higher = more binding, comparable within an allelic series)"
same,binding signal,PAX4 [4],"9.11 upbm affinity estimate (log intensity, higher = more binding, comparable within an allelic series)"
same,binding signal,PAX4 [5],"9.33 upbm affinity estimate (log intensity, higher = more binding, comparable within an allelic series)"
same,binding signal,HOXA7 [6],"8.26 upbm affinity estimate (log intensity, higher = more binding, comparable within an allelic series)"
CCAGGACC,binding signal,VENTX [7],"8.04 upbm affinity estimate (log intensity, higher = more binding, comparable within an allelic series)"
same,binding signal,VENTX [8],"8.14 upbm affinity estimate (log intensity, higher = more binding, comparable within an allelic series)"
CCGCCCCC,binding signal,VENTX [7],"8.05 upbm affinity estimate (log intensity, higher = more binding, comparable within an allelic series)"
same,binding signal,VENTX [8],"7.95 upbm affinity estimate (log intensity, higher = more binding, comparable within an allelic series)"
same,binding signal,HOXB6,"8.84 upbm affinity estimate (log intensity, higher = more binding, comparable within an allelic series)"
same,binding signal,HOXA2 [9],"6.99 upbm affinity estimate (log intensity, higher = more binding, comparable within an allelic series)"
same,binding signal,HOXA2 [10],"9.92 upbm affinity estimate (log intensity, higher = more binding, comparable within an allelic series)"
same,binding signal,HOXA2 [11],"10.2 upbm affinity estimate (log intensity, higher = more binding, comparable within an allelic series)"
same,binding signal,HOXA2 [12],"6.94 upbm affinity estimate (log intensity, higher = more binding, comparable within an allelic series)"
GCAGGCGC,binding signal,HOXA2 [9],"6.79 upbm affinity estimate (log intensity, higher = more binding, comparable within an allelic series)"
same,binding signal,HOXA2 [10],"10 upbm affinity estimate (log intensity, higher = more binding, comparable within an allelic series)"
same,binding signal,HOXA2 [11],"10.3 upbm affinity estimate (log intensity, higher = more binding, comparable within an allelic series)"
same,binding signal,HOXA4,"9.73 upbm affinity estimate (log intensity, higher = more binding, comparable within an allelic series)"
same,binding signal,HOXA2 [12],"6.79 upbm affinity estimate (log intensity, higher = more binding, comparable within an allelic series)"
GCCAGCGA,binding signal,VENTX [7],"8.16 upbm affinity estimate (log intensity, higher = more binding, comparable within an allelic series)"
same,binding signal,VENTX [8],"8.18 upbm affinity estimate (log intensity, higher = more binding, comparable within an allelic series)"
CAGCCAGG,binding signal,VENTX [7],"8.2 upbm affinity estimate (log intensity, higher = more binding, comparable within an allelic series)"
same,binding signal,VENTX [8],"8.16 upbm affinity estimate (log intensity, higher = more binding, comparable within an allelic series)"
AGCTGCCT,binding signal,HOXA7 [1],"8.26 upbm affinity estimate (log intensity, higher = more binding, comparable within an allelic series)"
same,binding signal,HOXA7 [6],"8.25 upbm affinity estimate (log intensity, higher = more binding, comparable within an allelic series)"
CCGAGCCG,binding signal,HOXA7 [1],"8.34 upbm affinity estimate (log intensity, higher = more binding, comparable within an allelic series)"
same,binding signal,ALX3 [13],"7.62 upbm affinity estimate (log intensity, higher = more binding, comparable within an allelic series)"
same,binding signal,ALX3 [14],"7.46 upbm affinity estimate (log intensity, higher = more binding, comparable within an allelic series)"
same,binding signal,HOXA7 [6],"8.22 upbm affinity estimate (log intensity, higher = more binding, comparable within an allelic series)"
same,binding signal,ALX3 [15],"7.67 upbm affinity estimate (log intensity, higher = more binding, comparable within an allelic series)"
AGGGTCCC,binding signal,HOXA4,"9.78 upbm affinity estimate (log intensity, higher = more binding, comparable within an allelic series)"
GCAATTAC,binding signal,HOXA7 [1],"11.2 upbm affinity estimate (log intensity, higher = more binding, comparable within an allelic series)"
same,binding signal,HOXB6,"9.75 upbm affinity estimate (log intensity, higher = more binding, comparable within an allelic series)"
same,binding signal,HOXA7 [6],"8.74 upbm affinity estimate (log intensity, higher = more binding, comparable within an allelic series)"
AATTATTA,binding signal,HOXA7 [1],"11.3 upbm affinity estimate (log intensity, higher = more binding, comparable within an allelic series)"
same,binding signal,HOXB6,"10.1 upbm affinity estimate (log intensity, higher = more binding, comparable within an allelic series)"
same,binding signal,ALX3 [13],"8.58 upbm affinity estimate (log intensity, higher = more binding, comparable within an allelic series)"
same,binding signal,ALX3 [14],"12.3 upbm affinity estimate (log intensity, higher = more binding, comparable within an allelic series)"
same,binding signal,PAX4 [4],"10.9 upbm affinity estimate (log intensity, higher = more binding, comparable within an allelic series)"
same,binding signal,VAX1,"12.3 upbm affinity estimate (log intensity, higher = more binding, comparable within an allelic series)"
same,binding signal,PAX4 [5],"11 upbm affinity estimate (log intensity, higher = more binding, comparable within an allelic series)"
same,binding signal,HOXA7 [6],"8.91 upbm affinity estimate (log intensity, higher = more binding, comparable within an allelic series)"
same,binding signal,HOXA4,"11.5 upbm affinity estimate (log intensity, higher = more binding, comparable within an allelic series)"
same,binding signal,ALX3 [15],"8.68 upbm affinity estimate (log intensity, higher = more binding, comparable within an allelic series)"
CCGAGGCC,binding signal,HOXA2 [9],"7.28 upbm affinity estimate (log intensity, higher = more binding, comparable within an allelic series)"
same,binding signal,HOXA2 [10],"10.4 upbm affinity estimate (log intensity, higher = more binding, comparable within an allelic series)"
same,binding signal,HOXA2 [11],"10.4 upbm affinity estimate (log intensity, higher = more binding, comparable within an allelic series)"
same,binding signal,HOXA2 [12],"7.27 upbm affinity estimate (log intensity, higher = more binding, comparable within an allelic series)"
AAGCTGGC,binding signal,HOXA7 [1],"8.32 upbm affinity estimate (log intensity, higher = more binding, comparable within an allelic series)"
same,binding signal,HOXA7 [6],"8.3 upbm affinity estimate (log intensity, higher = more binding, comparable within an allelic series)"
GAACCCCC,binding signal,HOXA2 [9],"7.12 upbm affinity estimate (log intensity, higher = more binding, comparable within an allelic series)"
same,binding signal,HOXA2 [10],"10 upbm affinity estimate (log intensity, higher = more binding, comparable within an allelic series)"
same,binding signal,HOXA2 [11],"10.3 upbm affinity estimate (log intensity, higher = more binding, comparable within an allelic series)"
same,binding signal,HOXA2 [12],"7.05 upbm affinity estimate (log intensity, higher = more binding, comparable within an allelic series)"
AGAGGACC,binding signal,HOXB6,"9.07 upbm affinity estimate (log intensity, higher = more binding, comparable within an allelic series)"

# — PMC11006913
